Source: PubChem BioAssay (NCATS)
“And” between values parts separate entries of the source, which are not always exact repeats. Equal entries are not always repeated. Inconclusive results are not listed. The source made the active and inactive calls. Unless noted, calls come from the whole dose curve; as a rule, active = well fitted curve in either direction with a large enough effect (not every such curve was filed as active); inconclusive = small, poorly fitted or top-dose-only effect, or another doubt; inactive = flat fitted curve, though single readings scatter.

Columns and labels:
[1] = Stat Signaling Pathway (AID 446); details: ME-180 (cervical carcinoma) SIE beta-lactamase reporter, IL-6 stimulated, 5 h; series mostly up to 17.2 µM;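 note: ME-180 cervical cancer cells given 40 pM IL-6 alongside compound; SIE-controlled beta-lactamase reporter measured as 460/530 nm FRET emission ratio; % is set by controls: 0 for no effect and ±100 for the full control effect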
Method in brief: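 IL-6/STAT signaling read in ME-180 cells via an SIE beta-lactamase reporter. Stimulus was 40 pM IL-6 (its AC50) for 5 hrs, so both activation and inhibition register.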

[2] = target: Glucocorticoid receptor (Homo sapiens) (UniProt P04150); assay: GR-GFP Redistribution (AID 450;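 active = compounds whose dose series gives a full or clear partial fitted curve of increased nuclear translocation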; note: potency is the fitted concentration of half-maximal effect); details: U2OS GR-GFP nuclear translocation, laser cytometry, 2 h
Glucocorticoid receptor (Homo sapiens), sequence (P04150 whole entry, looked up, the tested form may be a part): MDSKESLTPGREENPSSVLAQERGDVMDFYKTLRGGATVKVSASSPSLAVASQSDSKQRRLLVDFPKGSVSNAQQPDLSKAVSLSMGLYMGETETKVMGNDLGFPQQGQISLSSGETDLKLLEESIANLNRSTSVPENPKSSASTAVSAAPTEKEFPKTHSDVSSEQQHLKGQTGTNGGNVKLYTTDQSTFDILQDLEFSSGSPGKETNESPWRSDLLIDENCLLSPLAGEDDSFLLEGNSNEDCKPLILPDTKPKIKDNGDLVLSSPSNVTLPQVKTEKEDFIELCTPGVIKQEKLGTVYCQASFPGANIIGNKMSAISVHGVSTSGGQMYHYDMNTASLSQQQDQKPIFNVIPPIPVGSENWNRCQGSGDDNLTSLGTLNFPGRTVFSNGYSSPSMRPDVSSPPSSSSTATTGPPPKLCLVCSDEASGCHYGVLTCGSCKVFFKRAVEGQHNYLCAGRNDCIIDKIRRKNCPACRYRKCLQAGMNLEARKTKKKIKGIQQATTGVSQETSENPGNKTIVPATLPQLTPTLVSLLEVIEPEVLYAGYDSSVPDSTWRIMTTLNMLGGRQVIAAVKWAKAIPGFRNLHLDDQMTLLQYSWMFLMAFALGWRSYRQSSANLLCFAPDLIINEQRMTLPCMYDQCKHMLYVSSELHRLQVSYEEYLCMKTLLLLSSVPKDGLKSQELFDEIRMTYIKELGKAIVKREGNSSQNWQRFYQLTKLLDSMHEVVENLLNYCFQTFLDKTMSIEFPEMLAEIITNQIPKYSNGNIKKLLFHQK

[3] = target: Glucocorticoid receptor (Homo sapiens) (UniProt P04150); assay: GR-EFC Redistribution (AID 451; calls by dose curve; note: potency is the fitted concentration of half-maximal effect); details: CHO-K1 GR-EFC translocation, beta-gal luminescence, 2 h
Method in brief: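 CHO-K1 cells stably expressing nuclear-localized β-gal enzyme acceptor and GR fused C-terminally to the enzyme donor fragment; ligand-driven nuclear translocation restores β-gal by complementation. Compounds titrated up to 46 uM final, 2 h at 37 °C; luminescence read.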

[4] = target: Mitogen-activated protein kinase 10 (Mus musculus) (UniProt Q61831); assay: JNK3 AlphaScreen Assay (AID 530); details: JNK3 lysate, c-Jun phosphorylation; series mostly up to 57.1 µM;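 note: kinase came from lysate of stimulated human HepG2 cells; signal reports phosphorylation of biotinylated GST-cJun 1-79 at Ser73 with 10 µM ATP; % is set by controls: 0 for no effect and ±100 for the full control effect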
Method in brief: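 JNK3 came from HepG2 lysates pre-activated with IL-1beta and TNF-alpha and phosphorylated biotinylated GST-cJun (1-79) at 10 uM ATP, pH 7.6, room temperature. Compounds were titrated. AlphaScreen signal used anti-phospho-cJun (Ser73) antibody.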

[5] = NFAT Signaling Pathway (AID 444); details: Jurkat NFAT-bla M1, carbachol, beta-lactamase ratio, 5 h;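 note: carbachol stimulus at about its EC50 of 1 µM final; % is set by controls: 0 for no effect and ±100 for the full control effect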
Method in brief: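 Jurkat cells carrying an NFAT-driven β-lactamase reporter and co-transfected muscarinic M1 receptor were treated with compound plus carbachol (1 uM final, an EC50 level) for 5 h at 37 °C. CCF4 loading followed for 1 h at RT; 460/530 nm ratio gave %activity.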

[6] = Cell Viability - BJ (AID 421; calls by dose curve;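 note: potency is the fitted concentration of half-maximal effect; cells exposed to compound for 40 hours at 37 °C before readout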); details: BJ fibroblast viability, qHTS
Method in brief: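 Quantitative HTS: ATP depletion in BJ cells after 40 hr compound exposure in complete culture medium, detected with CellTiter-Glo; AC50 from standard Hill fits.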

[7] = Cell Viability - Jurkat (AID 426;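 active = dose-dependent loss of cell ATP signal giving a full or clear fitted curve, ranked by lower potency value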;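 note: potency is the fitted concentration of half-maximal effect; cells exposed to compound for 40 hours at 37 °C before ATP read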); details: qHTS
Method in brief: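 Seed 5000 Jurkat E6-1 cells/well; add compound; incubate 40 hr at 37 °C; add CellTiter-Glo; wait 20 min at room temperature; read luminescence. Fit concentration-response with Hill equation for AC50.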

[8] = Cell Viability - Hek293 (AID 427;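 active = compounds whose dose-response curve shows a full or clear partial loss of cell viability, called from curve shape rather than a numeric limit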;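 note: potency is the fitted concentration of half-maximal effect; cells exposed to compound for 40 hours at 37 °C before reading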); details: qHTS
Method in brief: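 AC50 values derive from Hill-modelled concentration-response of ATP-based luminescence, normalized between DMSO-only and 100 uM tamoxifen controls. Cells were exposed in complete culture medium for 40 hr at 37 °C before detection.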

[9] = Cell Viability - HepG2 (AID 433; calls by dose curve;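 note: potency is the fitted concentration of half-maximal effect; potency for ATP loss meaning cytotoxicity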); details: qHTS
Method in brief: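 HepG2 hepatocellular carcinoma cells (1500/well) were treated with compounds for 40 h at 37 °C in complete medium; intracellular ATP was read by CellTiter-Glo luminescence. Data were normalized to DMSO and 100 uM tamoxifen, and AC50 came from Hill fits.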

[10] = Cell Viability - MRC5 (AID 434; calls by dose curve;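 note: potency is the fitted concentration of half-maximal effect; potency reflects cytotoxicity seen as loss of intracellular ATP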); details: MRC5 lung fibroblast viability, qHTS
Method in brief: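 MRC5 normal human lung fibroblasts (1500/well) were treated with compounds for 40 hr at 37 °C in complete medium, and viable cells were measured as intracellular ATP by CellTiter-Glo luminescence. AC50 came from Hill fits, normalized to DMSO and 100 uM tamoxifen.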

[11] = Cell Viability - SK-N-SH (AID 435; calls by dose curve;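 note: potency is the fitted concentration of half-maximal effect; compound exposure lasted 40 h at 37 °C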); details: SK-N-SH neuroblastoma cell viability qHTS
Method in brief: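 SK-N-SH human neuroblastoma cells (1500/well) were exposed to compounds in complete medium for 40 h at 37 °C, and intracellular ATP was then measured by CellTiter-Glo luminescence. AC50 was taken from Hill fits, normalized to DMSO and 100 uM tamoxifen.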

[12] = Cell Viability - N2a (AID 540; active = well fitted curve in the direction sought with a large enough effect; an effect the other way counts as inactive or inconclusive; note: potency is the fitted concentration of half-maximal effect; nearly all actives have a fitted effect of over 45% in size); details: N2a mouse neuroblastoma cell viability; activity change, negative = cytotoxicity: at 92.2 µM (top of the series)
Method in brief: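 First, 1500 N2a cells per well incubate 5 hr at 37 °C; next, compounds are added and incubated 40 hr at 37 °C; finally CellTiter-Glo is added and luminescence read after 20 min, with AC50 derived by Hill modeling.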

[13] = Cell Viability - NIH 3T3 (AID 541; active = well fitted curve in the direction sought with a large enough effect; an effect the other way counts as inactive or inconclusive;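 note: plate controls were DMSO alone for no effect and tamoxifen positive control for full effect; nearly all actives have a fitted effect of over 25% in size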); details: NIH 3T3 cell viability, qHTS; activity change, negative = cytotoxicity: at 92.2 µM (top of the series)
Method in brief: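 AC50 values reflect concentration-dependent loss of intracellular ATP in NIH 3T3 cells after 40 hr treatment in complete culture medium, quantified by luciferase-based luminescence.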

[14] = Cell Viability - HUV-EC-C (AID 542; active = well fitted curve in the direction sought with a large enough effect; an effect the other way counts as inactive or inconclusive; note: % is set by controls: 0 for no effect and ±100 for the full control effect; nearly all actives have a fitted effect of over 35% in size); details: HUV-EC-C endothelial cell viability, qHTS; series mostly up to 92.2 µM
Method in brief: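 Decrease in cellular ATP, quantified by luciferase luminescence, reflects toxicity in normal human vascular endothelial HUV-EC-C cells given compound for 40 hr in complete culture medium. Values are AC50s from concentration-response curves.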

[15] = Cell Viability - H-4-II-E (AID 543; active = well fitted curve in the direction sought with a large enough effect; an effect the other way counts as inactive or inconclusive; note: potency is the fitted concentration of half-maximal effect; nearly all actives have a fitted effect of over 35% in size); details: H-4-II-E rat hepatoma viability; series mostly up to 92.2 µM
Method in brief: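 Here, cytotoxicity is measured in the rat hepatoma line H-4-II-E as loss of intracellular ATP after 40 hr compound treatment, detected by luciferase luminescence.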

[16] = Cell Viability - SH-SY5Y (AID 544; active = well fitted curve in the direction sought with a large enough effect; an effect the other way counts as inactive or inconclusive; note: potency is the fitted concentration of half-maximal effect; nearly all actives have a fitted effect of over 55% in size); details: SH-SY5Y neuroblastoma cell viability; viability change, negative = cytotoxic: at 92.2 µM (top of the series)
Method in brief: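 Cytotoxicity is scored as a concentration-dependent fall in intracellular ATP in human SH-SY5Y cells treated 40 hr in complete culture medium. Potency is expressed as AC50 from a Hill equation fit.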

[17] = Cell Viability - Renal Proximal Tubule (AID 545; active = well fitted curve in the direction sought with a large enough effect; an effect the other way counts as inactive or inconclusive; note: potency is the fitted concentration of half-maximal effect; nearly all actives have a fitted effect of over 40% in size); details: renal proximal tubule cells viability, primary cells of rat origin; series mostly up to 91.7 µM
Method in brief: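 Primary rat renal proximal tubule cells (1000/well) were treated with compounds for 40 hr at 37 °C in complete medium. Intracellular ATP was measured by CellTiter-Glo luminescence, and AC50 values came from Hill-equation fits of concentration-response data.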

[18] = target: Cytochrome P450 1A2 (Homo sapiens) (UniProt P05177); assay: p450-cyp1a2 (AID 410; calls by dose curve; note: potency is the fitted concentration of half-maximal effect); details: recombinant CYP1A2, luciferin-ME demethylation, luminescence; series mostly up to 57 µM
Cytochrome P450 1A2 (Homo sapiens), sequence (P05177 whole entry, looked up): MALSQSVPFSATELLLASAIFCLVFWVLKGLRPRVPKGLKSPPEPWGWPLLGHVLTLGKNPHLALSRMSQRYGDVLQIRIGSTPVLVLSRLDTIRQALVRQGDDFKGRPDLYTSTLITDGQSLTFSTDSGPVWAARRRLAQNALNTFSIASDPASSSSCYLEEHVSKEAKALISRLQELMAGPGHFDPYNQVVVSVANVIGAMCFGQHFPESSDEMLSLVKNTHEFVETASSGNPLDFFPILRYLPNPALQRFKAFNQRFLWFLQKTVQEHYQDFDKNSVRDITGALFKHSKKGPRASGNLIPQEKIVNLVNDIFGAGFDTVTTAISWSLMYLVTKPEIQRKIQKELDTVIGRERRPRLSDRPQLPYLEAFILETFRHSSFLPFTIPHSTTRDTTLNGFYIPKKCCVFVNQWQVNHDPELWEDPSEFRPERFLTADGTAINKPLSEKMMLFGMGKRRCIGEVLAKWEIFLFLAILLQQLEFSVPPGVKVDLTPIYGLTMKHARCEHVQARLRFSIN
Method in brief: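 Inhibition was calculated relative to 57 uM furafylline (full inhibition). The reaction used human CYP1A2 at 20nM with Luciferin-ME at its Km, 100uM, driven by an NADPH-regenerating system for 60 min at room temperature.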

O=C1c2c(O)ccc(O)c2C(=O)c2c(NCCNCCO)ccc(NCCNCCO)c21
inactive: outcome [1] | Potency [2] > 46 µM and > 20.6 µM | Potency [3] > 46 µM and > 20.6 µM | outcome [4]

CC(C)Cc1ccc(C(C)C(=O)O)cc1 (stereo unspecified)
inactive: activity change, negative = inhibition ([5]; at 17.2 µM (top of the series)) -15% | outcome [1] | Potency [2] > 20.6 µM

NC12CC3CC(CC(C3)C1)C2
inactive: activity change, negative = inhibition ([5]; at 17.2 µM (top of the series)) 5.54% | activity change, negative = inhibition ([5]; at 38 µM (top of the series)) -1.81% | outcome [1] | Potency [2] > 46 µM and > 20.6 µM | Potency [3] > 46 µM and > 20.6 µM | outcome [4]

CNCCCC12CCC(c3ccccc31)c1ccccc12
inactive: outcome [1] | Potency [2] > 46 µM and > 20.6 µM | Potency [3] > 46 µM and > 20.6 µM | outcome [4]

COc1cc2c(c(OC)c1OC)-c1ccc(OC)c(=O)cc1[C@@H](NC(C)=O)CC2
active: Potency [7] 2.81 nM and 1.63 nM | Potency [11] 9.09 nM and 5.26 nM | Potency [12] 10 nM | Potency [15] 126 nM | Potency [16] 5.01 nM and 3.98 nM | Potency [17] 25.1 nM and 20 nM
inactive: Potency [6] > 92 µM | Potency [8] > 92 µM | Potency [9] > 92 µM | Potency [10] > 92 µM | outcome [4] | Potency [13] | outcome [14]

O=C(CCCN1CCC(O)(c2ccc(Cl)cc2)CC1)c1ccc(F)cc1
inactive: activity change, negative = inhibition ([5]; at 38 µM (top of the series)) -17.8% | outcome [1] | outcome [4]

O=C(c1ccc(F)cc1)C1CCN(CCn2c(=O)[nH]c3ccccc3c2=O)CC1
inactive: activity change, negative = inhibition ([5]; at 17.2 µM (top of the series)) -11.4% and -13.2% | outcome [1] | Potency [2] > 46 µM and > 20.6 µM | Potency [3] > 46 µM and > 20.6 µM | outcome [4]

CN(C)CCCN1c2ccccc2CCc2ccc(Cl)cc21
active: Potency [18] 20 µM and 5.01 µM and 15.8 µM | activity change, negative = inhibition ([5]; at 17.2 µM (top of the series)) -83%
inactive: outcome [1] | Potency [2] > 46 µM and > 20.6 µM | Potency [3] > 46 µM and > 20.6 µM | outcome [4]

COC(=O)Nc1nc2ccc(C(=O)c3cccs3)cc2[nH]1
inactive: outcome [1] | Potency [2] > 46 µM and > 20.6 µM | Potency [3] > 46 µM and > 20.6 µM | outcome [4]
active: Potency [18] 5.01 µM and 1.58 µM and 794 nM | activity change, negative = inhibition ([5]; at 17.2 µM (top of the series)) -68.4%

O=C(Nc1ccc([N+](=O)[O-])cc1Cl)c1cc(Cl)ccc1O
inactive: Potency [2] > 46 µM and > 20.6 µM | Potency [3] > 46 µM and > 20.6 µM | outcome [4]
active: Potency [18] 3.98 µM and 1.26 µM | activity change, negative = inhibition ([5]; at 17.2 µM (top of the series)) -101% | activity change, negative = inhibition ([5]; at 38 µM (top of the series)) -89.8%

CCOC(=O)Nc1ccc(NCc2ccc(F)cc2)nc1N
inactive: activity change, negative = inhibition ([5]; at 38 µM (top of the series)) -3.88% | outcome [1] | Potency [2] > 46 µM | Potency [3] > 46 µM | outcome [4]
